High-throughput results deposited in PubChem by National Center for Advancing Translational Sciences (NCATS).
DT40 TDP1 CPT – growth inhibition of DT40 Tdp1-/-;hTDP1 cells with camptothecin (screen for TDP1 inhibitors). chicken DT40 Tdp1-/-;hTDP1 cells + 20 nM CPT, ATP luminescence, 48 h. Potency, µM (series often up to 46.2 µM), for the others: at the highest dose activity change, negative = growth inhibition, actives largely listed as inhibitors. 420,000 tested, 12% active. AID 686979; further: on the % scale 0 is the no-effect control and ±100 the full control effect; nearly all actives have a fitted effect of over 55% in size
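Chicken DT40 Tdp1-/- cells complemented with human TDP1, 400 cells/well, exposed to compounds plus 20 nM camptothecin for at least 48 h at 37 C; viability read as ATP content by CellTiter-Glo luminescence.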
TDP1 inh – blocks human tyrosyl-DNA phosphodiesterase 1 | Q9NUW8 | recombinant TDP1, AlphaScreen DNA substrate cleavage | Potency, µM (top dose mostly 130 µM), for the others: at the top dose activity change, negative = inhibition, usual class: inhibitors | 350,000 tested, 0.28% active | AID 485290; further: on the % scale 0 is the no-effect control and ±100 the full control effect; nearly all actives have a fitted effect of over 40% in size
Target sequence (Q9NUW8 whole entry, looked up): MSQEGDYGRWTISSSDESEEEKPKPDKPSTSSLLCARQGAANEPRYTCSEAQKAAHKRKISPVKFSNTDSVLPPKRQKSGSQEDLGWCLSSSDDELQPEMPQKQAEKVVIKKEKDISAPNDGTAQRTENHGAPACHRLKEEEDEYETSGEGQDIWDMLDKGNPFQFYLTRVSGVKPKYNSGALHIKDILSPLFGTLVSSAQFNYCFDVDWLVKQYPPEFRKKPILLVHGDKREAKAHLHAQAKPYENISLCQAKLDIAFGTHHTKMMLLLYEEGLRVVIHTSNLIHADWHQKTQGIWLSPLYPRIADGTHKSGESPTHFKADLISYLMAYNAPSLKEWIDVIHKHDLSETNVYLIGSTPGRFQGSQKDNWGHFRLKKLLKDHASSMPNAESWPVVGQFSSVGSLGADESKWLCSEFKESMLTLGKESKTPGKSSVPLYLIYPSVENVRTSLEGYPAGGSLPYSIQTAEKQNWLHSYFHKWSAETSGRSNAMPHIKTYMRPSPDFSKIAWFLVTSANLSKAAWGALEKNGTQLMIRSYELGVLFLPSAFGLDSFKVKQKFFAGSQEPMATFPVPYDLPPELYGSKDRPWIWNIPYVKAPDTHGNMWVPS
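E. coli-derived human Tdp1, 1 nM final. Cpd preinc 15 min RT; substrate 15 nM final, 5 min RT; AS bead mix 10 ug/ml final, 10 min RT. Signal loss = tyrosine-FITC cleavage. No-enzyme wells = max signal.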
ClpP mod – qHTS Assay for Activators of ClpP | Potency, µM (highest dose often 57.5 µM), without a hit: at the top dose activity change, negative = active | ATP-dependent Clp protease proteolytic subunit (Bacillus subtilis (strain 168)), P80244 | AID 651965, 2013 | purified B. subtilis ClpP, FRET peptide cleavage, 20 min | 340,000 tested, 1.9% active; active means well fitted falling curve with a large enough effect; inconclusive means small, poorly fitted or top-dose-only effect; inactive means no such curve, though single readings can be large or run the other way; further: the source files actives as falling curves though it sought activators and does not explain the sign; nearly all actives have a fitted effect of over 65% in size
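FRET quenching reversal measured ClpP activation: 10 microg/mL B. subtilis ClpP at pH 8 with the FRET-FV decapeptide, read at 430 nm after 320 nm excitation. The 20-min minus 0-min signal was scaled between DMSO/no-enzyme wells and ADEP (5.8 microM final).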
DT40 TDP1 no CPT – qHTS for Inhibitors of human tyrosyl-DNA phosphodiesterase 1 (TDP1): qHTS in cells in absence of CPT; DT40 Tdp1-/- hTDP1 cells, no CPT, ATP luminescence, 48 h; Potency, µM (top dose mostly 46.2 µM), inactives show at the highest dose activity change, negative = growth inhibition, most hits filed as inhibitors; 420,000 tested, 15% active; AID 686978, 2013; further: on the % scale 0 is the no-effect control and ±100 the full control effect; nearly all actives have a fitted effect of over 55% in size
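Chicken DT40 Tdp1-/- cells stably complemented with human TDP1 were seeded at 400 cells/well with DMSO in place of 20 nM camptothecin. After compound pinning, cells grew at least 48 hr at 37 °C; viability read by CellTiter-Glo luminescence.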
Numbers without * were called inactive; ? = inconclusive; / = not tested or not shown; [ ] = dose if it differs, or a comment. An excerpt weighted towards active compounds, which were near 17% of everything screened. Unless noted, the call rests on the fitted dose curve; in most records, active means well fitted curve in the direction sought with a large enough effect; inconclusive means small, poorly fitted or top-dose-only effect, or another doubt; inactive means no such curve, though single readings can be large; an effect the other way counts as inactive or inconclusive. Potency means the concentration at half of the fitted maximal effect.

SMILES | DT40 TDP1 CPT | TDP1 inh | ClpP mod | DT40 TDP1 no CPT
C[C@@H]1CC=C[C@H]2[C@H]1C(=O)N(Cc1ccccc1)[C@H]2c1ccc(F)c(/C=C/c2ccccc2)c1 | 8.2µM* | -2.4% | ? | 8.2µM*
CNc1ccc(Oc2nc([N+](=O)[O-])nn2C)cc1 | 4.7% | 2.7% | -0.8% | -1.1%
O=c1c2sc3ccccc3c2n(Cc2ccccc2F)c(=O)n1Cc1ccccc1 | -18.0% | 3.6% | -10.4% | ?
COc1ccc2[nH]c(=O)c(-c3noc(-c4ccccc4)n3)cc2c1 | 20.6µM* | -4.9% | -12.2% | 18.4µM*
COc1cc2c(cc1OC)C(c1ccccc1)N(C(=O)c1ccccc1F)CC2 (configuration not stated) | -21.6% | / | 1.8% | ?
CC(=O)Nc1cc(-c2cccc(CO)c2)cn2c(-c3ccc(F)cc3)cnc12 | 23.1µM* | / | -8.7% | ?
COc1cc(C)c(COc2ncnc3ccccc23)cc1OC | ? | 4.1% | / | ?
Cc1ccc(OCC(=O)c2cc(C)n(CC(F)(F)F)c2C)c([N+](=O)[O-])n1 | -1.4% | 1.8% | / | ?
CN1C(C(=O)N2CCc3ccccc3C2)=CC(c2ccc(F)cc2)=NS1(=O)=O | ? | 4.3% | -18.4% | 25.9µM*
COc1ccc(CNC(=O)[C@@H](NC(=O)C2CCN(C(=O)[C@@H](N)CC(C)C)CC2)C(C)C)cc1 | -7.4% | / | 1.0% | -9.4%
O=C(CN1CCCCC1)c1c[nH]c2ccccc12 | -4.6% | / | 0.6% | 19.2%
COc1ccc2c(c1)C(=O)CC(O)(C(F)F)O2 (configuration not stated) | 1.7% | 0.0% | 0.6% | -6.7%
Cc1nc(N2CCCC2)c2c(C(=O)Nc3cccc(Cl)c3)c(C)oc2n1 | -22.6% | 2.1% | 1.6% | -23.4%
S=c1[nH]nc(-c2cc(-c3ccccc3)n[nH]2)n1/N=C/C(Br)=C/c1ccccc1 | 2.91µM* | 5.9% | -3.6% | 2.59µM*
CSc1ccccc1NC(=S)N/N=C/c1cccn1Cc1cccc(C)c1 | 7.3% | 8.0% | / | 10.1%
CC1(C(=O)N2CCCCC2)CCN1C(=O)Cc1ccc(-c2ccccc2)cc1 (configuration not stated) | 14.6µM* | / | -1.3% | ?
Cc1cccc(/C=C/c2onc(C)c2S(=O)(=O)N2CCC(C(=O)N3CCCCC3)CC2)c1 | 29.1µM* | 1.3% | -21.5% | 18.4µM*
Cc1oc(-c2ccccc2Cl)nc1CSc1nc2c(c(=O)[nH]1)CCCC2 | 13µM* | 0.6% | 0.5% | 18.4µM*
CC(C)=CCOc1c2ccoc2c(OCC=C(C)C)c2oc(=O)ccc12 | ? | -16.3% | -3.1% | ?
CCOC(=O)c1cc(C)n(CC2CCC(C(=O)Nc3ccc(C(C)=O)cc3)CC2)c1C (configuration not stated) | 11.6µM* | 2.8% | -8.6% | 10.3µM*
CC1CC(C)(C)CC2(C1)NC(=O)N(CC(=O)Nc1c(F)cccc1F)C2=O (configuration not stated) | 5.9% | 0.4% | -1.3% | 2.6%
CCC(C)NCCCCOc1ccc(Cl)cc1C (configuration not stated) | ? | 5.8% | -3.9% | 20.6µM*
COc1cccc(CNC(=O)c2cnc(-c3ccccn3)nc2C(F)(F)F)c1 | -12.7% | 4.9% | 0.8% | ?
O=C(NNC(=O)c1cc2ccccc2[nH]1)OCc1ccccc1 | / | -3.5% | / | /
CC(C)(C)CC(C)(C)NC(=O)CSCC(=O)Nc1ccc2ccccc2c1 | 18.4µM* | 6.2% | -2.0% | ?
SMILES | DT40 TDP1 CPT | TDP1 inh | ClpP mod | DT40 TDP1 no CPT
Cc1cccc(Nc2nnc(-c3ccc(C)c(S(=O)(=O)NCC4CCCO4)c3)c3ccccc23)c1 (configuration not stated) | 23.1µM* | / | -11.3% | 6.51µM*
COc1ccc(NC(=O)C[C@@H]2C(=O)N(Cc3ccccc3)CC2(C)C)cc1 | -26.5% | / | 0.5% | 20.6µM*
CCC(=O)c1ccc(N2CCN(C(=O)c3ccc(Br)cc3)CC2)c(F)c1 | 20.6µM* | -3.9% | -2.3% | 10.3µM*
CN(c1ccc(Cl)cc1)c1cc2c(c3c1ccn3C)C1CCC2O1 (configuration not stated) | ? | / | -4.0% | 23.1µM*
CCCCNc1c(-c2ccc(SC3CCCCC3)c(OC)c2)nc2ccc(C)cn12 | 23.1µM* | 4.0% | 4.4% | 18.4µM*
CC1(C)CCC(=O)N2CC[C@H]3C[C@H](OC(=O)Nc4ccc(Br)cc4)C[C@@H]1[C@H]32 | 35.5µM* | / | -0.3% | ?
COc1ccc(COC(=O)CCS(=O)(=O)c2ccc(C)cc2)cc1 | 3.0% | / | / | 4.4%
CCOc1ccc(-n2nc(CO)c(C(=O)NCCCc3ccccc3)n2)cc1 | 14.6µM* | -2.3% | 12.6µM* | 23.1µM*
CCOC(=O)c1sc(NC(=O)c2cc(-c3ccccc3)nc3ccccc23)c(C#N)c1C | 7.31µM* | 4.0% | 1.2% | 5.8µM*
Cc1oc(=O)c(NC(=O)c2ccccc2)cc1C(N)=O | 23.8% | -1.2% | / | -1.7%
COc1ccc(CSc2nc(C)[nH]c2[N+](=O)[O-])cc1[N+](=O)[O-] | 14.2% | 6.5% | 0.9% | -9.5%
COC(=O)c1cccc(NC(=O)c2cccc(OC)c2)c1 | ? | 5.1% | 0.5% | ?
CCOC(=O)c1cc(C)n(CC2CCC(C(=O)Nc3ccc(OC)c(OC)c3)CC2)c1C (configuration not stated) | -22.5% | 0.0% | 0.0% | -18.4%
Cc1nc(N)nc(N)c1CCCc1ccc(Cl)c(Cl)c1 | 10.3µM* | / | / | 2.59µM*
O=C(CSc1nc2c(c(=O)n1-c1ccccc1)SCC2)N1CCN(c2ccccc2)CC1 | 18.4µM* | 0.0% | 0.7% | ?
CO/N=C/c1ccc(N2CCN(C(=O)c3ccc(Cl)cc3Cl)CC2)c([N+](=O)[O-])c1 | 10.3µM* | 7.8% | -0.1% | 5.8µM*
COC(=O)Cn1cnc2c(C#N)c3n(c2c1=O)CCCCC3 | -23.7% | 5.6% | -5.8% | -4.8%
O=C(c1ccccc1)c1ccc(N2CCN(C(=O)c3ccc(F)cc3F)CC2)c(F)c1 | 23.1µM* | / | -7.5% | ?
O=C(N/N=C/c1cccc(O)c1)c1ccc(NC(=O)c2cccc([N+](=O)[O-])c2)cc1 | ? | 5.0% | -2.8% | 18.4µM*
Cc1nc(Nc2ccc(Cl)cc2)cc(-c2ccccc2)n1 | 23.1µM* | -2.6% | 4.8% | -102.6%
COc1ccccc1/C=N/NC(=O)c1ccc(NC(=O)c2cccc([N+](=O)[O-])c2)cc1 | / | 2.7% | / | /
COc1cc(Cn2c(N)c(C#N)c3nc4ccccc4nc32)cc(OC)c1 | ? | 3.1% | 31.6µM* | ?
Cn1c(=O)c(-c2ccc(Cl)cc2)nc2cnc(OCc3ccccc3)nc21 | 0.3% | / | / | 11.7%
C/C(=N\NC(=O)C(C)Sc1ccccc1)c1ccc([N+](=O)[O-])cc1 (configuration not stated) | ? | / | -2.1% | 4.11µM*
CCOC(=O)c1c(NC(=O)CSc2nnc(Cc3ccccc3)o2)sc(C(C)=O)c1C | 20.6µM* | 1.6% | -0.4% | 20.6µM*
